The supplement of paper PMC12494721
Counter-ions that a name gives are not always drawn.

Tested on: Ruminococcus gnavus DSM 108212
Assay: fold change of Tryptamine concentration vs plate DMSO controls (fold change (ratio)); higher = more amine produced, active = hit call of the paper (significant change in both replicates, either direction)
Settings: incubation time: 27 h, anaerobic, 37 °C;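 for the amine columns active = adjusted P below 0.05 in both replicates with a change the same way and a mean fold change under 0.8 or over 1.25; inactive = the rest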
In short: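 Using LC–triple-quadrupole MS with dynamic MRM, amines were quantified against external calibration curves and corrected for drift within each batch. Samples were whole anaerobic mGAM cultures of four gut strains, grown 27 h at 37 °C from OD 0.1 before 1:1 dilution, extracted with cold acetonitrile/methanol containing 0.1% formic acid and centrifuged. Compounds were present at 20 µM final (sweeteners at 50 µM final). The numbers are fold changes versus plate DMSO controls, each the mean of 2 biological replicates.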

Fold change of Tryptamine concentration, active:
Cc1onc(-c2ccccc2)c1C(=O)N[C@@H]1C(=O)N2[C@@H]1SC(C)(C)[C@@H]2C(=O)O [Oxacillin sodium] (20 µM) 0.0465
Clc1ccc(C(Cn2ccnc2)OCc2c(Cl)cccc2Cl)c(Cl)c1 (stereo not drawn) [Isoconazole] (20 µM) 0.265
C[C@@H](O)[C@H]1C(=O)N2C(C(=O)O)=C(S[C@@H]3CN[C@H](C(=O)N(C)C)C3)[C@H](C)[C@H]12 [Meropenem] (20 µM) 0.0446
Nc1nc(F)nc2c1ncn2[C@@H]1O[C@H](CO)[C@@H](O)[C@@H]1O [Fludarabine] (20 µM) 0.796
Nc1ccn([C@@H]2O[C@H](CO)[C@@H](O)C2(F)F)c(=O)n1 [Gemcitabine] (20 µM) 0.641
COc1c(N2CCNC(C)C2)c(F)cc2c(=O)c(C(=O)O)cn(C3CC3)c12 (stereo not drawn) [Gatifloxacin] (20 µM) 0.226

Fold change of Tryptamine concentration, inactive:
OC[C@H]1O[C@@H](O[C@H]2[C@H](O)[C@@H](O)[C@H](O)O[C@@H]2CO)[C@H](O)[C@@H](O)[C@H]1O [Lactose] (50 µM) 0.989
C[C@@]12CC[C@@H]3[C@@](CC[C@H]4[C@@]3(C)CCC[C@@]4(C)C(=O)O)(CC1=O)C2 [Iso-Steviol] (50 µM) 1
CCCCOc1ccc(C(=O)CCN2CCCCC2)cc1 [Dyclonine hydrochloride] (20 µM) 0.947
CN(C)c1nc(N(C)C)nc(N(C)C)n1 [Altretamine] (20 µM) 1.06
c1ccc(CNc2ncnc3nc[nH]c23)cc1 [Aminopurine, 6-benzyl] (20 µM) 0.932
OCCN1CCN(CC/C=C2/c3ccccc3Sc3ccc(C(F)(F)F)cc32)CC1 [Flupentixol dihydrochloride cis-(Z)] (20 µM) 0.921
Cc1ccc(Cl)c(Nc2ccccc2C(=O)O)c1Cl [Meclofenamic acid sodium salt monohydrate] (20 µM) 0.959
NNc1nncc2ccccc12 [Hydralazine hydrochloride] (20 µM) 1.03
O=C(O)CCC(=O)c1ccc(-c2ccccc2)cc1 [Fenbufen] (20 µM) 1.04
C[C@]12CCC(=O)C=C1C=C[C@@H]1[C@@H]2CC[C@@]2(C)[C@H]1CC[C@@]21CCC(=O)O1 [Canrenone] (20 µM) 1.12
CCN(CCO)CCCC(C)Nc1ccnc2cc(Cl)ccc12 (stereo not drawn) [Hydroxychloroquine sulfate] (20 µM) 0.991
COc1cc(C(=O)OCCCN2CCCN(CCCOC(=O)c3cc(OC)c(OC)c(OC)c3)CC2)cc(OC)c1OC [Dilazep dihydrochloride] (20 µM) 1.09
CCOC(=O)n1ccn(C)c1=S [Carbimazole] (20 µM) 1.01
CCOC(=O)CC(=O)N1CCSC1COc1ccccc1OC (stereo not drawn) [Moguisteine] (20 µM) 0.978
CN[C@@H]1[C@@H](O[C@H]2O[C@H](CO)[C@@H](N)[C@H](O)[C@H]2O)OC2C[C@@H](N)[C@@H](O[C@H]3[C@H](O)[C@@H](O)[C@H](N)C[C@@H]3N)OC2[C@@H]1O (stereo partly drawn) [Apramycin] (20 µM) 0.96
Cc1c(OCC(F)(F)F)ccnc1C[S+]([O-])c1nc2ccccc2[nH]1 (stereo not drawn) [Lansoprazole] (20 µM) 0.974
Cn1c(=O)cc(N2CCC[C@@H](N)C2)n(Cc2ccccc2C#N)c1=O [Alogliptin benzoate] (20 µM) 0.899
CCN(Cc1ccncc1)C(=O)C(CO)c1ccccc1 (stereo not drawn) [Tropicamide] (20 µM) 0.984
CNC1(C)C2CCC(C2)C1(C)C (stereo not drawn) [Mecamylamine hydrochloride] (20 µM) 1.03
CC1=NN(c2ccccc2)C(=O)C1 [Edaravone] (20 µM) 1.01
CCCC(CCC)C(=O)O[C@H]1C[C@H]2CC[C@@H](C1)[N+]2(C)C [Anisotropine Methylbromide] (20 µM) 1.04
OC(CNCC(O)C1CCc2cc(F)ccc2O1)C1CCc2cc(F)ccc2O1 (stereo not drawn) [Nebivolol hydrochloride] (20 µM) 0.882
